The source of these data is PubChem BioAssay (NCI).

This is part of a sample that, as a whole, favours compounds with a hit. Of some 83,000 tested, about 20% had one in any assay.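 Compound tested at a single concentration for 48 hours in 96-well plates; a percent growth value below 10 was scored as active.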 A number with no mark means an inactive call. Active and inactive are the calls of the source.

Among the test systems are T-47D breast; BT-549 breast; MDA-MB-435 melanoma; SW-620 colon; MCF7 breast; HCT-116 colon; HCC-2998 colon; KM12 colon.
Assay in all cases: NCI-60 one-dose screen, 48 h (100 = growth as untreated, 0 = no growth, -100 = all killed)
What all share (conditions): 10 µM unless noted

On to `CCOC(=O)CC1CSC(N/N=C/c2ccc(F)c(Br)c2)=N1` (stereo not given), for which the growth was 93.7% with T-47D breast; 110% with BT-549 breast; 108% in the assay with MDA-MB-435 melanoma; 102% with SW-620 colon; 96.1% with MCF7 breast; 88.5% in the assay with HCT-116 colon. The growth with HCC-2998 colon is 105%; with KM12 colon it was 93.2%.
Regarding `Cc1cc(N2CCN(CC(=O)Nc3ccc4c(ccn4Cc4ccccc4)c3)CC2)nc(N2CCOCC2)n1`, the growth was 59.6% with T-47D breast; 81.5% with BT-549 breast; 92.9% in the assay with MDA-MB-435 melanoma; 95% with SW-620 colon; 79.8% in the assay on MCF7 breast; 72.5% with HCT-116 colon. Further, the results for the growth in the assay on HCC-2998 colon and in the assay on KM12 colon were 119% and 91.3%, respectively.
Consider `COc1ccc(-c2cn(Cc3cc4ccccc4s3)nn2)cc1OCCN1CCCCC1`, for which the growth is 85.1% with T-47D breast; 74.8% in the assay on BT-549 breast; 69.6% in the assay on MDA-MB-435 melanoma; 90.9% in the assay with SW-620 colon; 60.6% in the assay on MCF7 breast; 75.9% with HCT-116 colon. In addition, the values for the growth in the assay on HCC-2998 colon and with KM12 colon were 57.4% and 87%, respectively.
Turning to `Clc1ccc(Nc2ncc(Cc3cccc(Cl)c3Cl)s2)cc1`, the growth in the assay with T-47D breast is 77.9%; in the assay with BT-549 breast, 129%; in the assay with MDA-MB-435 melanoma, 105%; in the assay on SW-620 colon, 101%; in the assay with MCF7 breast, 90.9%; in the assay with HCT-116 colon, 92.8%. Besides, the growth with HCC-2998 colon and with KM12 colon was 101% throughout.
For `COC(=O)c1c(C)nc(C)c2c1C(=O)C=C(NCc1ccccc1)C2=O`, the growth in the assay with T-47D breast is 82.2%; in the assay with BT-549 breast it was 90%; in the assay with MDA-MB-435 melanoma, 103%; with SW-620 colon it was 106%; in the assay with MCF7 breast, 76%; in the assay on HCT-116 colon, 76%. The growth was 96.2% in the assay with HCC-2998 colon and 83% in the assay on KM12 colon.
For the molecule `C=CCn1cc(-c2nc3ccccc3s2)c2cc(-c3ccc4c5c(cccc35)C(=O)N(CCO)C4=O)ccc21`, the growth in the assay on T-47D breast is 78.1%; in the assay with BT-549 breast, 99.4%; in the assay with MDA-MB-435 melanoma, 109%; in the assay with SW-620 colon, 98.9%; with MCF7 breast it was 80.2%; in the assay with HCT-116 colon it was 96.7%. For the same molecule, the growth was 101% in the assay on HCC-2998 colon and 105% in the assay with KM12 colon.
On to `N#CSc1c[nH]c2ccc(/C=C/C(=O)/C=C(O)/C=C/c3ccc4[nH]cc(SC#N)c4c3)cc12`, for which the growth in the assay on T-47D breast was 19.4%; with BT-549 breast, 15.7%; with MDA-MB-435 melanoma, -2.07% (active); with SW-620 colon, 9.56% (active); with MCF7 breast, 10.5%; in the assay on HCT-116 colon, 9.39% (active). Besides, the results for the growth in the assay on HCC-2998 colon and in the assay with KM12 colon were 46.3% and 24.9%, respectively.
`O=C(NCCCCO)c1cncnc1Nc1ccc2c(ccn2Cc2cccc(F)c2)c1`: the growth in the assay on T-47D breast was 83.3%; with BT-549 breast it was 88.6%; with MDA-MB-435 melanoma, 92.1%; with SW-620 colon, 105%; in the assay on MCF7 breast, 96.8%; in the assay with HCT-116 colon, 91.5%. The figures for the growth with HCC-2998 colon and with KM12 colon were 93.4% and 97.4%, respectively.
Turning to `COc1cc(C[C@H]2COc3cc(O)cc(O)c3C2=O)ccc1O`, the growth with T-47D breast is 31.3%; with BT-549 breast it was 27.8%; in the assay on MDA-MB-435 melanoma it was -22.5% (active); in the assay on SW-620 colon it was 23.1%; in the assay on MCF7 breast it was 22.6%; in the assay with HCT-116 colon, 12.6%. Also, the growth was 88.2% in the assay with HCC-2998 colon and 24.7% with KM12 colon.
With `CCOc1ccc(NC(=O)Nc2ccc(OCC)cc2)cc1`, the growth in the assay on T-47D breast was 95.7%; in the assay with BT-549 breast it was 113%; in the assay on MDA-MB-435 melanoma it was 109%; in the assay on SW-620 colon it was 116%; with MCF7 breast, 94.5%; in the assay on HCT-116 colon it was 106%. Besides, the growth in the assay with HCC-2998 colon was 103%; with KM12 colon, 102%.
Turning to `Cc1ccccc1N1CCN(C(=S)c2ccccc2)CC1`, the growth in the assay with T-47D breast was 89.1%; in the assay on BT-549 breast it was 88.5%; with MDA-MB-435 melanoma, 103%; in the assay with SW-620 colon, 98.3%; in the assay with MCF7 breast, 88.2%; in the assay on HCT-116 colon it was 91.9%. The growth in the assay on HCC-2998 colon is 75.3%; in the assay on KM12 colon, 112%.
For the molecule `Cc1c(C(C)(C)O)cn2ncnc(Oc3ccc(NC(=O)Nc4ccc(Cl)c(C(F)(F)F)c4)c(F)c3)c12`, the growth in the assay with T-47D breast was 40.6%; in the assay on BT-549 breast, 72.4%; with MDA-MB-435 melanoma, 58%; with SW-620 colon, 85%; in the assay with MCF7 breast, 32.4%; in the assay with HCT-116 colon, 38.7%. The growth in the assay on HCC-2998 colon was 125%; with KM12 colon, 43.6%.
For the molecule `N[C@@H]1CCC[C@H]1NCCCCN1C(=O)c2cccc3cc([N+](=O)[O-])cc(c23)C1=O`, the growth is 38.1% in the assay with T-47D breast; 69.7% with BT-549 breast; 43.4% with MDA-MB-435 melanoma; 23.8% in the assay with SW-620 colon; 17.2% in the assay on MCF7 breast; 11.3% in the assay with HCT-116 colon. The growth is 48% in the assay on HCC-2998 colon and 33.1% in the assay on KM12 colon.
On to `CNCCCNc1nc2ccccc2c2c(=O)c3cc(Cl)ccc3sc12`, for which the growth in the assay on T-47D breast is 48.5%; in the assay with BT-549 breast, 92.4%; in the assay with MDA-MB-435 melanoma it was -18.5% (active); in the assay with SW-620 colon, -87% (active); in the assay on MCF7 breast, -77.3% (active); in the assay on HCT-116 colon, -92.1% (active). In addition, the growth in the assay on HCC-2998 colon is -89.8% (active); in the assay with KM12 colon, -24.6% (active).
On to `CC1SC(c2ccccc2O)N(NC(=O)CCC(=O)c2nc3ncccc3[nH]2)C1=O` (stereo not given), for which the growth in the assay with T-47D breast is 93.6%; with BT-549 breast, 122%; with MDA-MB-435 melanoma, 102%; in the assay on SW-620 colon, 92.6%; in the assay with MCF7 breast, 98.7%; with HCT-116 colon, 91.2%. The growth with HCC-2998 colon is 92.9%; in the assay on KM12 colon it was 95.2%.
